# Experimental data taken from the supplement of paper PMC8371130.
# Structures can show the parent of a compound that is named as a salt.
# Tested on: HL-1
# Experiment: relative cell viability (CellTiter-Glo) vs DMSO control (% of DMSO control); higher = more viable cells
# Method in brief: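 One day after HL-1 mouse atrial cardiomyocytes were plated (1000 cells per well, 384-well plates) with compounds at 40, 200, 1000 or 5000 nM in 0.01% DMSO, they were transferred to a hypoxic workstation at 1% O2. After 48 h there, the cells were reoxygenated for 24 h in a normal incubator, and comparison cells stayed in normoxia throughout the same time. Cell viability was quantified with CellTiter-Glo luminescence and normalised to vehicle-treated control cells.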
# [1] = oxygen condition: hypoxia 48 h (1% O2) + reoxygenation 24 h, 40 nM
# [2] = oxygen condition: hypoxia 48 h (1% O2) + reoxygenation 24 h, 200 nM
# [3] = oxygen condition: hypoxia 48 h (1% O2) + reoxygenation 24 h, 1000 nM
# [4] = oxygen condition: hypoxia 48 h (1% O2) + reoxygenation 24 h, 5000 nM
# [5] = oxygen condition: normoxia 72 h, 40 nM
# [6] = oxygen condition: normoxia 72 h, 200 nM
# [7] = oxygen condition: normoxia 72 h, 1000 nM
# [8] = oxygen condition: normoxia 72 h, 5000 nM
SMILES,relative cell viability [1],relative cell viability [2],relative cell viability [3],relative cell viability [4],relative cell viability [5],relative cell viability [6],relative cell viability [7],relative cell viability [8]
CN1CCN(C2=Nc3ccccc3Oc3ccc(Cl)cc32)CC1 [Loxapine Succinate],100,103,105,116,103,111,102,125
CC(C)(Oc1ccc(CCNC(=O)c2ccc(Cl)cc2)cc1)C(=O)O [Bezafibrate],102,98.2,105,107,105,101,99.8,103
CC(C)NCC(O)c1ccc(NS(C)(=O)=O)cc1 (stereo not drawn) [Sotalol],100,98.9,93,99.8,96.9,94.1,98.4,104
O=C(O)c1cn(C2CC2)c2cc(N3CCNCC3)c(F)cc2c1=O [Ciprofloxacin],107,100,99.7,121,97.4,99.2,107,121
Oc1ncnc2[nH]ncc12 [Allopurinol],114,108,106,109,105,103,106,110
CN(C)CCc1c[nH]c2ccc(CS(=O)(=O)N3CCCC3)cc12 [Almotriptan malate],98,99,97.6,91.9,98.2,103,102,52.1
CC(C)NC[C@H](O)COc1ccc(CCOCC2CC2)cc1 [Levobetaxolol HCl],110,102,107,115,105,106,108,115
CO[C@H]1C(=O)[C@]2(C)[C@@H](OC)C[C@H]3OC[C@@]3(OC(C)=O)[C@H]2[C@H](OC(=O)c2ccccc2)[C@]2(O)C[C@H](OC(=O)[C@H](O)[C@@H](NC(=O)OC(C)(C)C)c3ccccc3)C(C)=C1C2(C)C [Cabazitaxel],32.1,34.3,39.6,36.6,24.7,27.2,26.8,29.7
Nc1ccn([C@@H]2O[C@H](CO)[C@@H](O)C2(F)F)c(=O)n1 [Gemcitabine HCl],3.53,3.99,3.86,3.72,3.77,4.75,3.77,3.39
CC1CCc2cc(F)cc3c(=O)c(C(=O)O)cn1c23 (stereo not drawn) [Flumequine],104,98.4,117,108,106,120,104,98.2
N=C(N)NC(=O)c1nc(Cl)c(N)nc1N [Amiloride hydrochloride dihydrate],101,106,107,118,101,102,106,111
COc1ccc2[nH]c([S+]([O-])Cc3ncc(C)c(OC)c3C)nc2c1 (stereo not drawn) [Omeprazole],101,99.7,107,110,104,103,103,105
CCCCNC(=O)NS(=O)(=O)c1ccc(C)cc1 [Tolbutamide],99,99.7,101,113,103,102,102,110
CNC(=O)c1cc(Oc2ccc(NC(=O)Nc3ccc(Cl)c(C(F)(F)F)c3)c(F)c2)ccn1 [Regorafenib],107,113,109,114,110,110,114,134
c1cnc2cc3c(cc2n1)[C@@H]1CNC[C@H]3C1 [Varenicline tartrate],106,105,110,106,106,102,112,97.8
Oc1cc(O)c(Cl)cn1 [Gimeracil],99.3,101,100,104,97.8,101,101,105
Cc1onc(-c2ccccc2Cl)c1C(=O)N[C@@H]1C(=O)N2[C@@H]1SC(C)(C)[C@@H]2C(=O)O [Cloxacillin sodium],96,106,106,107,101,102,102,100
CCOC(=O)C1=C(C)NC(C)=C(C(=O)OC)C1c1cccc([N+](=O)[O-])c1 (stereo not drawn) [Nitrendipine],95.9,106,98.1,107,107,103,104,111
O=c1cc[nH]c(=S)[nH]1 [2-Thiouracil],99.6,105,104,104,102,103,100,114
CC(C)(C(=O)O)c1ccc(C(O)CCCN2CCC(C(O)(c3ccccc3)c3ccccc3)CC2)cc1 (stereo not drawn) [Fexofenadine HCl],106,96.5,99.8,99.8,107,96.2,104,110
O=C(O)/C=C/c1ccc(Cn2ccnc2)cc1 [Ozagrel],102,97.4,85.7,29.5,105,107,90,18
